In PubChem BioAssay (NCI):
About 83,000 compounds went through this panel and 20% of them were active in at least one assay; those are over-represented in the sample as a whole.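 Plates (96-well) were seeded with cells, treated with compound at one concentration, and incubated for 48 hours before percent growth was determined.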 Values without a mark were called inactive. The source made the active and inactive calls. The calls were made as follows: active = growth percent below 10; inactive = the rest.

Tests used:
Assay in all cases: NCI-60 one-dose screen, 48 h (100 = growth as untreated, 0 = no growth, -100 = all killed)
Conditions in all cases: 10 µM unless noted
NCI-H23 lung = tested on: NCI-H23 lung
NCI-H226 lung = tested on: NCI-H226 lung
NCI-H322M lung = tested on: NCI-H322M lung
HOP-62 NSCLC = tested on: HOP-62 NSCLC
NCI-H460 lung = tested on: NCI-H460 lung
HOP-92 NSCLC = tested on: HOP-92 NSCLC
NCI-H522 lung = tested on: NCI-H522 lung
A549/ATCC NSCLC = tested on: A549/ATCC NSCLC
786-0 renal = tested on: 786-0 renal
COLO 205 colon = tested on: COLO 205 colon

Compound	growth (NCI-H23 lung)	growth (NCI-H226 lung)	growth (NCI-H322M lung)	growth (HOP-62 NSCLC)	growth (NCI-H460 lung)	growth (HOP-92 NSCLC)	growth (NCI-H522 lung)	growth (A549/ATCC NSCLC)	growth (786-0 renal)	growth (COLO 205 colon)
O=C1c2ccccc2C(=O)c2c1cc1c(c2[N+](=O)[O-])OCO1	4.14% (active)	25.9%	46.9%	3.82% (active)	3.42% (active)	-3.71% (active)	-46.6% (active)	49%	2.64% (active)	48%
O=C1/C(=C/c2ccccc2F)CN(C(=O)C(Cl)Cl)C/C1=C\c1ccccc1F	-33.2% (active)	39.4%	-18.5% (active)	13.8%	-74.2% (active)	-27.9% (active)	-49.8% (active)	-2.28% (active)	-71.9% (active)	-57.6% (active)
NS(=O)(=O)c1ccc(NC(=O)/C(=C\c2ccc(Cl)cc2Cl)NC(=O)c2ccccc2)cc1	107%	103%	102%	95.7%	105%	87%	80.3%	105%	104%	110%
COc1cccc(-c2cc(-c3cccc(Cl)c3)c(C#N)c(=O)[nH]2)c1	86.7%	91.4%	89.5%	68.5%	78.5%	51.7%	62.2%	70.9%	88.8%	111%
O=C(N/N=C\c1cccc([N+](=O)[O-])c1)N/N=C/c1cccc([N+](=O)[O-])c1	101%	92.4%	104%	92.9%	107%	105%	98.9%	100%	111%	119%
CCC1S/C(=N\N=C(\C)c2cc3cc(Cl)ccc3o2)N(c2ccccc2)C1=O (stereo not given)	90.7%	113%	82.4%	100%	122%	71%	160%	132%	85.8%	118%
COc1ccc(/C=C/C(c2cc(OC)c(OC)c(OC)c2)n2ccnc2)cc1O (stereo not given)	55.7%	88.4%	45.8%	47.2%	16.5%	30.5%	24.6%	29.1%	34%	89.8%
CC(=O)c1sc2sc(C(C)=O)c(C)c2c1C	101%	42.5%	99%	80.3%	97.9%	91.1%	76.6%	74.8%	89.2%	114%
COC(=O)c1ccc(NC(=O)Nc2ccc(C(=O)OC)cc2)cc1	113%	99%	104%	106%	110%	85.7%	51.2%	94.7%	105%	104%
C=C1CC[C@@H]2[C@](C)(COC(C)=O)[C@H](OC(C)=O)CC[C@@]2(C)[C@@H]1CC(Nc1ccc(S(=O)(=O)NC(C)=O)cc1)C1=CCOC1=O (stereo not given in full)	7.36% (active)	-52.3% (active)	35.3%	82%	5.29% (active)	21%	-63.2% (active)	27.9%	-66% (active)	-32.7% (active)
O=C(CN1CCN(c2cc3c(cc2F)c(=O)c(C(=O)O)cn3C2CC2)CC1)N/N=C/c1ccco1	104%	94.1%	95%	82.8%	105%	87.9%	93.5%	90.6%	96.4%	102%
O=C(Nc1ncc(Cc2cc(C(F)(F)F)ccc2Cl)s1)c1cccs1	58.2%	76.5%	65.5%	42.5%	32.2%	47.1%	35.2%	37.8%	79.6%	56.2%
CC(=C(c1ccc(OCCN2CCCCC2)cc1)c1ccc(OCCN2CCCCC2)cc1)c1ccc(Cl)cc1	-82.4% (active)	-73.4% (active)	-97.2% (active)	-82% (active)	-82.4% (active)	-82.9% (active)	-76.9% (active)	-81.7% (active)	-90.9% (active)	-68.2% (active)
Cc1ccc(N2C(=O)CCC2=O)cc1	101%	105%	104%	99.2%	99.7%	96.3%	74.2%	102%	97.4%	107%
COc1cc(C(=O)c2c(-c3ccccc3)oc3c(OC)cccc23)cc(OC)c1OC	23.8%	8.39% (active)	46.2%	30%	3.18% (active)	-1.18% (active)	13.9%	17%	9.22% (active)	-15.7% (active)
